Reference: PubChem BioAssay (NCI)
This is part of a sample that, as a whole, favours compounds with a hit. Of some 83,000 tested, about 20% had one in any assay.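 Compound tested at a single concentration for 48 hours in 96-well plates; a percent growth value below 10 was scored as active.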 The source made the active and inactive calls.

What follows are compounds tested on CCRF-CEM leukemia (assay: NCI-60 one-dose screen, 48 h (100 = growth as untreated, 0 = no growth, -100 = all killed)). Details: 10 µM unless noted.

Compound	growth
O=[N+]([O-])c1ccccc1NC1c2ccccc2Oc2ccccc21	42.9% (inactive)
C=CCn1c(SCC(=O)Nc2ccc(C(=O)/C=C/c3cc(OC)c(OC)c(OC)c3)cc2)nnc1-c1ccc(OC)cc1	6.53% (active)
O=C(NCCNc1nccc(-c2c(-c3cccc(O)c3)nc3sccn23)n1)c1ccccc1O	18.9% (inactive)

The compounds below were run on MOLT-4 leukemia in the same assay as above. Details: 10 µM unless noted.

Compound	growth
O=C(Nc1cccc(-n2ccc3c(NC(=O)c4ccccc4)nccc32)c1)Nc1cc(C(F)(F)F)cc(C(F)(F)F)c1	7.11% (active)
Nc1nccc2c1ccn2-c1cccc(NC(=O)c2ccc(N3CCOCC3)c(C(F)(F)F)c2)c1	9.73% (active)
CN(C)CCS(=O)(=O)Nc1cc(-c2ccc3ncnc(Nc4ccc(F)c(Cl)c4)c3c2)cnc1Cl	-36.7% (active)
O=C(CSc1nnc(-c2cc3c([nH]c4ccccc43)c(-c3cccc(O)c3)n2)n1-c1ccccc1)c1ccccc1	41.7% (inactive)
CNCCCOc1c(Br)cc(CCNC(=O)/C(Cc2cc(Br)c(OC)c(Br)c2)=N/O)cc1Br	-17.4% (active)
O=C(Nc1cccc(-n2ccc3c(NC(=O)c4ccccc4)nccc32)c1)c1cc(N2CCOCC2)cc(C(F)(F)F)c1	0.605% (active)
[2H]c1nc(Nc2ncc(F)c(-c3cc(F)c4nc(C)n(C(C)C)c4c3)n2)c([2H])c([2H])c1CN1CCN(CC)CC1	15.4% (inactive)
O=C1c2ccccc2OC=C(c2ccccc2)N1CCCCN1CCCCC1	60.6% (inactive)
O=S(=O)(Nc1cccc2cc(OS(=O)(=O)c3ccccc3)ccc12)c1ccccc1	43.3% (inactive)
COc1cc(CN(c2ccc(Cl)cc2)C2OC(=O)c3ccccc32)cc(OC)c1OC (stereo unspecified)	35.4% (inactive)
O=C(Nc1ccc(-n2ccc3c(NC(=O)c4ccccc4)nccc32)cc1)c1cccc(C(F)(F)F)c1	18.6% (inactive)
O=C(Nc1ccc(-n2ccc3c(NC(=O)c4ccccc4)ncnc32)cc1)Nc1cccc(Cl)c1Cl	25.5% (inactive)
CC1OC(n2c3ccccc3c3c4c(c5c6ccccc6[nH]c5c32)C(=O)N(CCN[C@@H]2CCC[C@H]2N)C4=O)CC(O)C1O (stereo partly specified)	2.71% (active)
O=S(c1ccccc1)c1ccc2nnnn2n1 (stereo unspecified)	83.8% (inactive)
O=C1OC(N(Cc2ccc(Cl)cc2)c2ccccc2)c2ccccc21 (stereo unspecified)	81.9% (inactive)
COc1ccc(Cn2cc3c(c2-c2cc(OC)c(OC)c(OC)c2)CCc2c(CO)noc2-3)cc1	16.6% (inactive)
O=S(=O)(CCN1CCOCC1)Nc1cncc(-c2ccc3ncnc(Nc4ccc(F)c(Cl)c4)c3c2)c1	71.7% (inactive)
Nc1nc(-c2cc3c(cc2Cl)NC(=O)/C3=C/c2ccc(Cl)cc2)cs1	15.5% (inactive)
C=CC(=O)Nc1cccc(Nc2nc(Nc3ccc(OCCOC(F)F)cc3)ncc2F)c1	33.5% (inactive)
NC(=O)C1=C[C@H]2[C@H]3C=C[C@@]2(O)C(=O)O[C@@H]3O1	42.3% (inactive)
COc1ccc(-c2ccc(NC(=O)Nc3ccc(Cl)c(C(F)(F)F)c3)c(C)n2)cc1	24.6% (inactive)
O=C(Nc1ccc(-n2ccc3c(NC(=O)c4ccccc4)ncnc32)cc1)Nc1ccc(Cl)c(C(F)(F)F)c1	1.2% (active)
COc1cc(Cn2cc3c(c2)-c2onc(CO)c2CC3)cc(OC)c1OC	95.8% (inactive)
COc1ccccc1NC(=O)COc1ccc(/C=C2/Oc3cc4occc4c(OC)c3C2=O)cc1OC	83.4% (inactive)
O=C(Nc1ccc(-n2cc(-c3ccncc3)c(-c3ccc(O)c(Cl)c3)n2)cc1)Nc1cc(C(F)(F)F)cc(C(F)(F)F)c1	64.3% (inactive)
c1ccc(CNCCN(CCNCc2ccccn2)Cc2ccc3ccccc3c2)nc1	-24.3% (active)
Cc1ccc2[nH]c3nc4cccnc4c(C)c3c2c1	81.9% (inactive)
O=C(NCCNc1nccc(-c2c(-c3cccc(O)c3)nc3sccn23)n1)c1ccccc1O	46.2% (inactive)
